According to PubChem BioAssay AID493170 (National Center for Advancing Translational Sciences (NCATS), 2011):
Inconclusive results are not listed. A call without a number means that no potency is given here. The source made the active and inactive calls. Calls come from the whole dose curve; as a rule, active = well fitted inhibition curve with a large enough effect; inconclusive = small, poorly fitted or top-dose-only effect, or effect the other way; inactive = flat fitted curve, though single readings scatter.

Target: Ubiquitin carboxyl-terminal hydrolase 2 (Homo sapiens) (UniProt O75604)
Sequence (O75604 whole entry, looked up): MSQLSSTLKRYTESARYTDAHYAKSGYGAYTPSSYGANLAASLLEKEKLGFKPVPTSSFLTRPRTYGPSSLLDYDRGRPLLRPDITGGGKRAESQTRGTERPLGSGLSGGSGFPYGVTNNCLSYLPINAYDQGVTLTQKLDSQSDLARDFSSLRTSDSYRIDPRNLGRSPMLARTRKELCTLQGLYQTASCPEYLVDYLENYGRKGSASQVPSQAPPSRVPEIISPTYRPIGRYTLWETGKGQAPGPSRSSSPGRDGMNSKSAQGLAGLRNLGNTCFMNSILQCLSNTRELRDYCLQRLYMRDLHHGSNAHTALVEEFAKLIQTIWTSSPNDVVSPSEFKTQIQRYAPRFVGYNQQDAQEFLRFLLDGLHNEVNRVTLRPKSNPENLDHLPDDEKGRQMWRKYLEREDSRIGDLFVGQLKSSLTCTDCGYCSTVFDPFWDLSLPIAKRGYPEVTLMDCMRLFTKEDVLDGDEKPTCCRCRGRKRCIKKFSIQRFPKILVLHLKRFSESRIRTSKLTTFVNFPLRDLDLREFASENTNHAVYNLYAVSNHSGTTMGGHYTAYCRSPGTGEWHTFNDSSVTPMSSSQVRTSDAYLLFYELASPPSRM
Assay: Ub-rhodamine 110 based assay for inhibitors Ubiquitin-specific Protease USP2a; note: nearly all actives have a fitted effect of over 50% in size
Conditions: USP2a Ub-rhodamine110 cleavage, fluorescence; series mostly up to 38.3 µM
Text: NIH Molecular Libraries Probe Centers Network [MLPCN] NIH Chemical Genomics Center [NCGC] MLPCN Grant: XO1-MH079852-01 PI Name: Nicholson, Ben. Progenra Inc, Malvern, PA NCGC Assay Overview: Homeostasis of cellular proteins is maintained through a combination of synthesis and degradation. The pathway that accounts for the majority of protein degradation is the ubiquitin-proteasomal pathway. Ubiquitin (Ub) is highly conserved in all cells and the generation of a multi-Ub chain typically targets proteins for degradation by the proteasome. However, ubiquitination is highly reversible and dynamic. Deubiquitination, the reverse process, is catalyzed through the action of enzymes referred to as isopeptidases or deubiquitinating enzymes (DUBs). This group of enzymes is collectively responsible for maintaining adequate pools of free ubiquitin and regulating the ubiquitination status of cellular proteins. The class of DUBs referred to as the ubiquitin-specific proteases (USP) family functions endoproteolytically to cleave Ub chains from a wide range of protein substrates. USP2a deubiquitinates fatty acid synthase (FASN) which has recently been identified as an emerging oncology target. To identify inhibitors of USP2a a cell-free assay was employed. This assay measures cleavage of a profluorescent substrate (Ub-Rhodamine 110; Boston Biochem Cat#: U-555) by USP2a. The assay gives a fluorescent read-out at excitation/emission wavelengths of 485/531. The USP2a enzyme was provided by Progenra, Inc. licensed for sale by LifeSensors, Inc.
NCGC Assay Protocol: The assay buffer, prepared fresh at the day of the assay, contains 20mM Tris-HCl pH 8.0, 2mM CaCl2, 2mM beta-Mercaptoethanol, 0.05% CHAPS. 3uL of 10 nM (5 nM final) USP2a, was dispensed into a medium-binding black solid Kalypsys 1,536 well plate using the Kalypsys dispenser. The assay plate was then pinned with 23nL compounds in DMSO with a Kalypsys pintool in columns 5-48 (0.3% final DMSO concentration). The negative control was buffer/DMSO only in column 3. The assay plate is incubated at RT for 30min. Subsequently, 3uL of 300 nM Ub-Rhod110 (150 nM final) was dispensed into the plate using a Kalypsys dispenser. Plates were read after every minute for 7 min on a ViewLux (Perkin Elmer) plate reader using the following wavelengths: Ex 485nm /Em 531nm. Data were normalized to the AC100 inhibition (buffer alone). Concentration-response curves were fitted to the normalized data and the concentration-response curves were then classified based on curve quality (r2), response magnitude and degree of measured activity. The time zero reading was used to flag fluorescence artifacts.
Potency is the fitted concentration of half-maximal effect.

`COCc1cc(C)nc(OCC(=O)N/N=C\c2cc(C)n(-c3cccc(C(F)(F)F)c3)c2C)c1C#N` was tested. Which Potency did it give?
Its Potency is “inactive”.

Which Potency does the source give for `O=C(c1ccc([N+](=O)[O-])cc1)N(Cc1ccc(Cl)cc1)N1C(=O)CCCC1=O` here?
Its Potency is “inactive”.

With `COc1ccc2[nH]c(=O)c(CN(C)C(=O)C3CCCCC3)cc2c1` as the compound, how does the Potency read?
Its Potency is “inactive”.

How did the Potency turn out when `COc1ccc(CCN2CC(C#N)=C3c4cc(OC)c(OC)cc4CCN3C2)cc1OC` was run?
Its Potency is “inactive”.

Which Potency does the source give for `COc1ccc(N(C(=O)C(C)C)S(=O)(=O)c2ccc(Cl)cc2)cc1` here?
The Potency was “inactive”.

Which Potency does the source give for `CCCCCCCCCCOC(=O)Cn1c(COc2cccc(C)c2)[n+](C)c2ccccc21` here?
Its Potency is “inactive”.

`O=C(C[n+]1ccc(C(=O)N/N=C/c2ccc(OCc3ccccc3)cc2)cc1)c1ccccc1` was tested. Which Potency did it give?
Its Potency is 8.91 µM (active).

How did the Potency turn out when `CCCC(c1nnnn1Cc1ccc(OC)cc1)N1CCC(C(N)=O)CC1` (stereo not given) was run?
Its Potency is “inactive”.

With `COc1cccc(-c2csc3nnc(SCC(=O)NCc4cccs4)n23)c1` as the compound, how does the Potency read?
The Potency was “inactive”.

With `O=C(/C=C\c1ccco1)c1ccc(NC(=O)c2ccco2)cc1` as the compound, how does the Potency read?
The Potency was 10 µM (active).

How did the Potency turn out when `CCOC(=O)C1CCCN(C(=O)c2cc(-c3ccco3)nc3ccccc23)C1` (stereo not given) was run?
The Potency was 4.47 µM (active).

How did the Potency turn out when `CC(C)Oc1ccc(C(=O)Nc2ccc(N3CCCC3)cc2)cc1` was run?
Its Potency is 10 µM (active).

With `C/C(=N/NC(=O)c1cc2ccccc2cc1O)C1C(=O)c2ccccc2C1=O` as the compound, how does the Potency read?
The Potency was 1.78 µM (active).

For `Cc1cc(=O)oc(C)c1C(=O)NCCc1ccccc1`, which Potency is on record?
The Potency was “inactive”.

`COc1ccc(-n2c(O)c(/C=N/n3cnnc3)c3ccccc3c2=O)cc1` was tested. Which Potency did it give?
Its Potency is “inactive”.

With `COc1ccc(NC(=O)CSc2nc(O)cc(=O)n2-c2ccc(OC)cc2)cc1` as the compound, how does the Potency read?
The Potency was 11.2 µM (active).

With `CCN(Cc1ccncc1)C(=O)c1cccs1` as the compound, how does the Potency read?
The Potency was “inactive”.

With `O=C(O)CN1C(=O)/C(=C\c2ccccc2OCc2ccc(Cl)cc2Cl)SC1=S` as the compound, how does the Potency read?
Its Potency is 10 µM (active).

Which Potency does the source give for `O=C(CSc1ncn[nH]1)Nc1ccc(Br)cc1F` here?
Its Potency is “inactive”.

Which Potency does the source give for `Nc1ccc(C2=Nc3cccc4cccc(c34)N2)cc1` here?
The Potency was 12.6 µM (active).

How did the Potency turn out when `O=C(O[C@@H]1OC2COC(=O)c3cc(O)c(O)c(O)c3-c3c(cc(O)c(O)c3O)C(=O)O[C@@H]([C@H]1O)[C@@H]2O)c1cc(O)c(O)c(O)c1` was run?
The Potency was 3.16 µM (active).

With `CC(=O)N1CCCc2cc(S(=O)(=O)CCC(=O)N3CCN(c4cccc(C)c4)C(C)C3)ccc21` (stereo not given) as the compound, how does the Potency read?
The Potency was “inactive”.

Which Potency does the source give for `CCCCCCCCCCOC(=O)Cn1c(COc2ccccc2C)[n+](C)c2ccccc21` here?
The Potency was “inactive”.

`CCCc1cc(=O)oc2cc(C)c(CN3CCCC3)c(O)c12` was tested. Which Potency did it give?
Its Potency is 10 µM (active).

For `CC1(C)CC(=O)C=C(NCc2cccs2)C1`, which Potency is on record?
The Potency was “inactive”.

For `CCOC(=O)c1sc(NC(=O)Nc2ccccc2)cc1C`, which Potency is on record?
The Potency was “inactive”.

With `Cc1nc2ccccc2c2oc(C(=O)NCCN3CCN(C)CC3)cc12` as the compound, how does the Potency read?
The Potency was “inactive”.

`Cc1ccc(C(=O)NCCNS(=O)(=O)c2ccccc2)cc1` was tested. Which Potency did it give?
The Potency was “inactive”.

Which Potency does the source give for `COc1ccc(/C=C\C(=O)O[C@@H]2C(O)C(O[C@@H]3OC(C)[C@H](O[C@@H]4OCC(O[C@H]5O[C@H](CO)[C@@H](O)C(O)C5O)C(O)C4O)C(O)C3O)[C@H](OC(=O)[C@]34CCC(C)(C)C[C@@H]3C3=CCC5[C@@]6(C)CC(O)C(O[C@@H]7OC(CO)C(O)[C@H](O)[C@H]7O)[C@@](C)(C(=O)O)C6CC[C@@]5(C)[C@]3(CO)CC4)O[C@H]2C)cc1` (stereo not given in full) here?
Its Potency is “inactive”.

How did the Potency turn out when `CC1(C)CC(=O)C2=C(C1)N(Cc1ccco1)C(=O)NC2(C(F)(F)F)C(F)(F)F` was run?
Its Potency is “inactive”.

Which Potency does the source give for `Cc1ccc(SCC(=O)NCC(C)C)cc1` here?
The Potency was “inactive”.

How did the Potency turn out when `C#CCOCCOCCOCCNc1nc(N2CCN(C(=O)CCCCCCCCCCNC(=O)Cn3cc(CCCCCN)nn3)CC2)nc(N2CCN(C(=O)CCCCCCCCCCNC(=O)[C@H]([C@@H](C)CC)n3cc(CCCCCN)nn3)CC2)n1` was run?
The Potency was “inactive”.

How did the Potency turn out when `CC(=O)c1ccc(NC(=O)CC(NCCC2=CCCCC2)C(=O)O)cc1` (stereo not given) was run?
Its Potency is “inactive”.

For `CCC1SC2=NC(C)=C(C(=O)OCCOC)C(c3ccc(C(=O)OC)cc3)N2C1=O` (stereo not given), which Potency is on record?
The Potency was “inactive”.

Which Potency does the source give for `O=C(Nc1ccncc1)c1ccc(S(=O)(=O)Nc2ccccc2)cc1` here?
The Potency was “inactive”.

With `Cc1ccc(Nc2cc(C)nc(NCc3ccccc3)n2)cc1` as the compound, how does the Potency read?
The Potency was “inactive”.

For `O=C(Cc1ccc(S(=O)(=O)N2CCOCC2)s1)NCCC(c1ccccc1)c1ccccc1`, which Potency is on record?
Its Potency is 10 µM (active).

How did the Potency turn out when `COc1cc2cc(CN(CCN3CCCC3)C(=O)Nc3ccc(F)cc3)c(=O)[nH]c2cc1OC` was run?
Its Potency is “inactive”.

For `COc1ccc(CCN2C(=O)/C(=C\c3ccco3)SC2=S)cc1OC`, which Potency is on record?
The Potency was “inactive”.

Which Potency does the source give for `O=C(CCNc1cccc(Cl)c1)c1ccco1` here?
The Potency was “inactive”.
